From PubChem BioAssay
Sampled rows, rich in hits. Any-hit rate of the full collection: about 7.3%.
HCV inh: qHTS Assay for Inhibitors of Hepatitis C Virus (HCV) | Huh7.5.1 HCVcc-Cre infection, luciferase reporter, 44 h | Potency, µM (highest dose often 41.8 µM), inactives show at the top dose activity change, negative = inhibition, actives largely listed as inhibitors | actives 3.4% (n = 340,000) | AID 651820, 2012; active = well fitted inhibition curve with a large enough effect; inconclusive = small, poorly fitted or top-dose-only effect, or another doubt; inactive = no such curve, though single readings can be large or run the other way; note: potency is the fitted concentration of half-maximal effect
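Cells seeded at 1,000/well and cultured 4 h, then compounds added followed by HCVcc-Cre virus (~0.5 moi). After 44 h further culture, luciferase substrate was added, plates held 15 min at room temperature, and luminescence read for 15 sec.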
Vaccinia mCherry: qHTS for Stage-Specific Inhibitors of Vaccinia Orthopoxvirus: mCherry Reporter Primary qHTS; actives 0.63% (n = 310,000); Potency, µM (top dose mostly 36.5 µM), for inactives: top-dose activity change, negative = inhibition, actives largely listed as inhibitors; Vaccinia virus mCherry reporter infection, fluorescence; AID 720579, 2013; calls by dose curve; tested in A549 cells; note: potency is the fitted concentration of half-maximal effect; nearly all actives have a fitted effect of over 35% in size
HCMV antiviral: qHTS Assay for inhibitors of the human cytomegalovirus (HCMV). activity change, negative = inhibition, % at 57.5 µM. actives 4.5% (n = 410,000). HFF cells, HCMV-luciferase reporter, 72 h; active compounds read low. AID 1259415, 2018; in the data active = activity change below about -60%; inconclusive = no clear call, values can overlap the other calls; inactive = above about -39%
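Luciferase read-out from HCMV-luciferase-infected HFFs (MOI 1 PFU/cell) 72 h post infection at 37C; compounds added after 16 h cell attachment; activity normalized between buffer-only basal and Salinomycin (10uM) inhibitor controls.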
Vaccinia Venus: qHTS for Stage-Specific Inhibitors of Vaccinia Orthopoxvirus: Venus Reporter Primary qHTS; Vaccinia virus Venus reporter expression, fluorescence; Potency, µM (top dose mostly 36.5 µM), for inactives: at the highest dose activity change, negative = inhibition, hits mostly inhibitors; actives 0.46% (n = 330,000); calls by dose curve; tested in A549 cells; note: potency is the fitted concentration of half-maximal effect; nearly all actives have a fitted effect of over 30% in size
FMDV antiviral: High Throughput Screening for Foot and Mouth Disease Virus Antivirals. actives 1.2% (n = 410,000). FMDV antiviral cell-based qHTS. Potency, µM (top dose mostly 57.9 µM), for inactives: at the top dose activity change, negative = inhibition, most hits filed as inhibitors; calls by dose curve; tested in HEK293T cells; note: read-out not given here; potency is the fitted concentration of half-maximal effect; nearly all actives have a fitted effect of over 45% in size
* marks the source's active call; other numbers are inactive results; i = inactive; ? = inconclusive; nt = no result shown; [ ] = remark or other dose. % is set by controls: 0 for no effect and ±100 for the full control effect.

SMILES	HCV inh	Vaccinia mCherry	HCMV antiviral	Vaccinia Venus	FMDV antiviral
O=[N+]([O-])c1ccc2nc(/C=C/c3ccc(Cl)cc3)[nH]c2c1	?	-20%	-86*	?	nt
CN(Cc1ccccc1)C(=O)c1cccc(NC(=O)c2nsc3ccccc23)c1	nt	-1%	0	0%	-1%
COC(=O)c1ccccc1NC(=O)CSc1nc2ccccc2nc1Cc1ccc(F)cc1	nt	-1%	0	7%	-17%
COC(=O)c1ccc(C2c3c(n[nH]c3C)C(=O)N2c2ccc(C)cc2)cc1 (stereo unspecified)	9%	-9%	11	-19%	1%
Cc1c(CCOC(=O)C23CC4CC(CC(C)(C4)C2)C3)sc[n+]1Cc1ccccc1	-2%	nt	17	nt	16µM*
Cc1csc(N/N=C/c2ccccn2)n1	?	?	-103*	?	?
Cc1cccc(Cn2ncc(Cl)c(Cl)c2=O)c1	3.5µM*	nt	-94*	nt	?
CCOc1ccccc1CNc1ncnc2ccc(-c3c(C)noc3C)cc12	nt	nt	-28	nt	32µM*
CCCSc1ncc(Cl)c(C(=O)Nc2nc3ccc(C)cc3s2)n1	nt	-17%	-6	-8%	24%
COc1ccc(C(=O)Nc2ccc(N3CCCC3)cc2)cc1	-24%	i	34	-10%	17%
Cc1nc(NC(=O)/C=C/c2ccc(Cl)cc2Cl)sc1C(=O)N(C)C	8%	i	-61*	-6%	-4%
O=C(NCc1cccnc1)c1cccc(Cl)c1	14%	nt	-61*	-22%	-1%
COc1cc(/C=C(/C#N)c2ccc(F)cc2)ccc1Oc1ccc([N+](=O)[O-])cn1	2.5µM*	-27%	-61*	-21%	?
Cc1ccc2nc(-c3ccco3)c(Cc3ccccc3C(F)(F)F)n2c1	nt	nt	-2	nt	nt
COCOCCn1cc(CN2CCS(=O)(=O)N(Cc3ccc(-c4ccc(Cl)c(Cl)c4)cc3)C(C)C2=O)nn1 (stereo unspecified)	nt	?	?	13µM*	?
Cc1nn(-c2ccccc2)c(C)c1NC(=O)COc1cc(F)ccc1[N+](=O)[O-]	?	nt	?	nt	25µM*
Cc1c(N/N=C(\C#N)C(=O)c2ccccc2)c(=O)n(-c2ccccc2)n1C	10µM*	13µM*	-79*	-27%	-17%
Cc1cc(=O)c(C(=O)NCCCc2ccncc2)c2n1-c1ccccc1SC(c1cccs1)C2 (stereo unspecified)	nt	-6%	nt	-4%	-9%
COc1ccc(CN2CCN(c3ncc(C(=O)Nc4ccccc4)o3)C2=O)cc1	nt	nt	12	nt	nt
C=Nc1ccc(/C=C/c2ccnc3ccccc23)cc1	nt	-23%	nt	-26%	nt
CC1=C(c2ccc(C)cc2)S(=O)(=O)N=C1N1CCN(c2ccccc2)CC1	nt	i	?	-18%	-4%
CCOC(=O)c1ccc(OC(=O)c2cn(-c3ccc(C)cc3)c(=O)c3ccccc23)cc1	nt	-7%	-11	-13%	-27%
COc1cccc(/C=C2\SC(=O)N(CC(=O)NC3C=CS(=O)(=O)C3)C2=O)c1 (stereo unspecified)	2%	nt	-69*	nt	-29%
COc1ccc(NC(=O)c2c(NCc3cccc(OC)c3)sc3c2CCCC3)cc1	nt	-23%	?	-13%	32%
CCc1ccc(Nc2n[n+](-c3ccccc3)c(-c3cc(OC)c(OC)cc3Br)s2)cc1	?	?	23	?	-3%
SMILES	HCV inh	Vaccinia mCherry	HCMV antiviral	Vaccinia Venus	FMDV antiviral
COc1cc(C(=O)Nc2ccc3nc(N4CCN(C)CC4)cc(C)c3c2)cc(OC)c1OC	?	nt	-3	nt	-16%
CC(C)CNc1ncnc2c1ncn2[C@H]1CN(Cc2ccc(-c3ccccc3)cc2)C[C@@H](CO)O1	nt	?	-73*	?	?
Cc1ccccc1NS(=O)(=O)c1cc(C(=O)N2CCCC2)ccc1Cl	nt	i	14	-2%	-3%
COc1cc(C)nc(-c2csc(C)n2)n1	4%	nt	-86*	nt	-1%
CCOc1ccc(NS(=O)(=O)c2ccc(C(=O)N3CCCCCC3)cc2)cc1	-17%	-3%	?	-11%	?
CCc1nc(SCC(=O)NNC(=O)c2ccc(OC)cc2)c2ccccc2n1	2%	-2%	20	-2%	-12%
